Measurements reported in PubChem BioAssay (NCI).
The panel holds about 79,000 compounds, 15% with a hit somewhere; the sample as a whole holds those more often. Cut-off read from the data, not from the text of the source: active = growth inhibition above about 70%; inactive = the rest.

Experiments:
[1] = NCI Yeast Anticancer Drug Screen. Data for the rad50 strain (AID 155);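 note: 0% = growth of vehicle-only cultures of the same strain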; settings: S. cerevisiae rad50 strain growth inhibition; at 50.0 µM; active compounds read high
Procedure, shortened: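 Vehicle-treated cultures provide the reference for the growth inhibition reported for compound-exposed, repair-deficient yeast.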

[2] = NCI Yeast Anticancer Drug Screen. Data for the mec2-1 strain (AID 157); settings: S. cerevisiae mec2-1 strain, at 50.0 µM, active compounds read high
Procedure, shortened: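 Vehicle-treated cultures served as reference for growth inhibition of compound-exposed mec2-1 yeast.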

[3] = NCI Yeast Anticancer Drug Screen. Data for the sgs1 mgt1 strain (AID 161);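 note: 0% = growth of cultures given vehicle only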; settings: S. cerevisiae sgs1 mgt1 strain, at 50.0 µM, active compounds read high
Procedure, shortened: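 Genetically altered yeast, compound exposure, growth inhibition relative to vehicle.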

[4] = NCI Yeast Anticancer Drug Screen. Data for the cln2 rad14 strain (AID 165);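 note: 0% = growth equal to vehicle treated cultures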; settings: S. cerevisiae cln2 rad14 strain, at 50.0 µM, active compounds read high
Procedure, shortened: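 Each compound was tested on cln2 rad14 yeast. Inhibition of growth was calculated against vehicle-exposed controls.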

[5] = NCI Yeast Anticancer Drug Screen. Data for the bub3 strain (AID 167); settings: S. cerevisiae bub3 mutant strain, at 50.0 µM, active compounds read high
Procedure, shortened: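 Mutant yeast screening strain plus compound; vehicle-treated cultures serve as the 0% inhibition reference.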

[6] = NCI Yeast Anticancer Drug Screen. Data for the mlh1 rad18 strain (AID 175); settings: S. cerevisiae mlh1 rad18 strain growth inhibition; at 50.0 µM; active compounds read high
Procedure, shortened: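 Vehicle-treated cultures served as the reference for growth inhibition in a yeast strain carrying DNA damage repair alterations exposed to each compound.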

Measured: growth inhibition

Cc1c2n(c(=O)[nH]c1=O)C1OC(CO)C(N=[N+]=[N-])C1O2 (configuration not stated)
inactive: [1] -5.5% | [2] -15.9% | [3] -42% | [4] -12.3% | [5] -39.2% | [6] -32.2%

O=C(CCCN1CCC(Nc2ccccc2)(c2nnnn2C2CCCCC2)CC1)c1ccc(F)cc1
inactive: [1] -7.05% | [2] -16.2% | [3] 0.3% | [4] 11.1% | [5] 1.25% | [6] 7.15%

[N-]=[N+]=Nc1ccc(S(=O)(=O)Oc2cc(OS(=O)(=O)c3ccc(N=[N+]=[N-])cc3)cc(OS(=O)(=O)c3ccc(N=[N+]=[N-])cc3)c2)cc1
inactive: [1] 4% | [2] 16.1% | [3] 10.6% | [4] 8% | [5] -5.9% | [6] 14.1%

COC(=O)c1c(-c2ccc3c(c2)OCO3)cn(C)c1C
inactive: [1] 5.7% | [2] 1.85% | [3] 24.6% | [4] -5.25% | [5] 7.55% | [6] 11.6%

CC(=O)CC(C)(C)N
inactive: [1] -0.1% | [2] -9.7% | [3] -1.4% | [4] -6.05% | [5] 3.1% | [6] -2.1%

CNc1ccc(O)cc1
inactive: [1] 3.6% | [2] 6.9% | [3] 5.75% | [4] -24.4% | [5] -0.05% | [6] 15.4%

CCC(O)(c1ccc(OC)cc1)C(c1ccc(OCc2ccccc2)cc1)c1ccc(OCc2ccccc2)cc1 (configuration not stated)
inactive: [1] 18.9% | [2] -22.2% | [3] 5.5% | [4] 10.8% | [5] -10.1% | [6] -12.9%

NC(=O)/C(=C(/O)C(=O)O)c1ccnc2ccccc12
inactive: [1] 4.85% | [2] -4.8% | [3] 7.35% | [4] -41% | [5] -4.2% | [6] -2.15%

C(=N\OCCc1ccccc1)/c1ccccn1
inactive: [1] -14.7% | [2] -33.1% | [3] -8.95% | [4] -25.3% | [5] 9.7% | [6] 4%

Cc1c(Cl)ccc2c1NC(=O)C2(O)CC(=O)c1ccc(Cl)cc1Cl (configuration not stated)
inactive: [1] 34.4% | [2] 18.7% | [3] 0.1% | [4] -13.5% | [5] 10.9% | [6] 23.4%

O=C(NC(=O)c1ccccc1[N+](=O)[O-])Nc1ccc(Oc2ncc(Cl)cn2)c(C(F)(F)F)c1
inactive: [1] 17.1% | [2] -23.6% | [3] 7.4% | [4] -17.1% | [5] 0.5% | [6] -54.6%

Cc1csc2nc(-c3ccco3)nn12
inactive: [1] -3.2% | [2] -23.9% | [3] 4.55% | [4] 15.9% | [5] -13.3% | [6] 4.35%

Fc1ccc2nncc(/C=C/c3ccccc3F)c2c1
inactive: [1] 11.3% | [2] 7.6% | [3] 8.4% | [4] -4.85% | [5] 11% | [6] -3.5%

CCOC(=O)C(C)Oc1ccc(Cl)cc1 (configuration not stated)
inactive: [1] -7.85% | [2] -14.9% | [3] -13.1% | [4] -44.1% | [5] -6.3% | [6] 1.8%

Clc1cccc2[nH]ccc12
inactive: [1] -6.1% | [2] -3.1% | [3] -23.9% | [4] -10.2% | [5] -11.3% | [6] -3.9%

O=C(O)CCC(=O)Oc1ccc(O)c2c1CCCC2=O
inactive: [1] -6.95% | [2] 1.65% | [3] -0.95% | [4] -17.8% | [5] -1.3% | [6] -9.15%

O=C1C=CC(n2cc(F)c(=O)[nH]c2=O)O1 (configuration not stated)
inactive: [1] 27.1% | [2] 44.2% | [3] 44.9% | [4] 12.9% | [5] 9.3% | [6] -43.9%

CC(=O)Nc1ccc2oc(C)nc2c1
inactive: [1] 23.9% | [2] -1.3% | [3] 8.3% | [4] 8.7% | [5] 13.2% | [6] 20.6%

C1CSC(Sc2nc(SC3=NCCS3)nc(SC3=NCCS3)n2)=N1
inactive: [1] -22% | [2] -10.7% | [3] -10% | [4] -30.3% | [5] -31.2% | [6] -26.4%

CCC(C)(O)CCC(C)(O)CC (configuration not stated)
inactive: [1] 27.6% | [2] 5.4% | [3] 14.9% | [4] -14.7% | [5] 20% | [6] 9.25%

CCOC(=O)C1=NN(c2ccccc2)C(=O)/C1=C\N1C(=O)/C(=C/c2cccc(OC)c2O)SC1=S
inactive: [1] 30.5% | [2] 8.55% | [3] 31.6% | [4] 20.4% | [5] -0.35% | [6] 21.6%

CO/N=C1\CC(NC(=O)C(F)(F)F)c2ccsc21 (configuration not stated)
inactive: [1] 11.6% | [2] 6.9% | [3] 8% | [4] 13.3% | [5] -2.8% | [6] 38.9%

CCOC(=O)CNC(=O)CCC(=O)OC
inactive: [1] -11% | [2] -4.8% | [3] 17.4% | [4] -10.6% | [5] 5.55% | [6] -9.1%

O=C(Cl)CNS(=O)(=O)c1ccccc1
inactive: [1] 5.45% | [2] 5.1% | [3] 1% | [4] 15.8% | [5] 6.4% | [6] 1.45%

CCCCCCCCCCC1OCC(C)(C)CO1
inactive: [1] 10.3% | [2] -12.2% | [3] 17.4% | [4] -7.5% | [5] 1.65% | [6] 11.4%

Nc1nnc(-c2ccc(Cl)cc2)o1
inactive: [1] 21.3% | [2] -1.8% | [3] 21.2% | [4] 1.1% | [5] 0.05% | [6] 5.8%

O=C(O)/C=C/S(=O)(=O)Cc1ccccc1
inactive: [1] 8.7% | [2] -6.4% | [3] 2.7% | [4] -27.3% | [5] 7.5% | [6] 6.75%

COC(=O)c1ccccc1Cl
inactive: [1] -11.2% | [2] 4% | [3] 9.05% | [4] -14.3% | [5] 6.65% | [6] 26.1%

CC1=C(C[Si](C)(C)C)CC(CO[Si](C)(C)C(C)(C)C)C2C(=O)N(C(=O)c3ccccc3)C(Cc3ccccc3)C12 (configuration not stated)
inactive: [1] 21.6% | [2] 5.7% | [3] 2.05% | [4] -4.25% | [5] -3.95% | [6] 23.4%

CC(=O)/C=c1\[nH]/c(=C\C=C\c2ccccc2)c(=O)n1/C=C1\C(=O)Oc2ccccc2C1=O
inactive: [1] -39.4% | [2] 7.1% | [3] 4.6% | [4] 24.6% | [5] -18.1% | [6] -46%

CCOC(=O)c1ccc(N2C(=O)C(Cl)(c3ccccc3)C2c2ccco2)cc1 (configuration not stated)
inactive: [1] 16.2% | [2] 9.85% | [3] -1.65% | [4] 9.1% | [5] 12.4% | [6] 10.5%

ON=C(C1CCCCC1)C1CCCCC1
inactive: [1] -7.35% | [2] -29.1% | [3] -13% | [4] -37.6% | [5] -18.3% | [6] -32.9%

CCn1c(=O)c(C#N)c2n(CC)c3cc(C)c(C)cc3n2c1=O
inactive: [1] -13.5% | [2] -2.9% | [3] -11% | [4] -24.2% | [5] -31.3% | [6] -20.4%

COC(=O)/C(=N\O)C(C(=O)C=C(C)C)C(=O)C(=O)Nc1ccccc1C (configuration not stated)
inactive: [1] -5.8% | [2] -21.6% | [3] -8.35% | [4] 7.4% | [5] -14.1% | [6] -18.1%

O=c1nc(Sc2ccccc2)ccn1C1OC(CO)C(O)C1O (configuration not stated)
inactive: [1] -11.5% | [2] -8.95% | [3] -1.45% | [4] 9.35% | [5] 6.55% | [6] 5.95%

CC(C)(O)CC(O)(C(F)(F)F)C(F)(F)F
inactive: [1] 14.3% | [2] -0.95% | [3] -3.25% | [4] -20.3% | [5] 3.35% | [6] 1.9%

CCN(CC)CCOC(=O)c1c(C)cc(C)cc1C
inactive: [1] -6.3% | [2] -9.4% | [3] 4.9% | [4] -41.5% | [5] -15.6% | [6] -7.9%

CCCC1(c2ccccc2)CNC(=O)NC1
inactive: [1] -3.8% | [2] 19.5% | [3] 1.8% | [4] -9% | [5] 3.25% | [6] -2.95%

CCc1nc2c(N)ncnc2o1
inactive: [1] -1.45% | [2] -1.5% | [3] -3.3% | [4] -37.3% | [5] -19.8% | [6] 11.4%

O=C(COc1ccc(Cl)cc1)Nc1ccccc1Br
inactive: [1] 11% | [2] 12.1% | [3] 7.35% | [4] 9% | [5] 33.7% | [6] -4.55%

CC(C)C(=O)OC1CCCCC1Cc1ccccn1 (configuration not stated)
inactive: [1] 21.1% | [2] -3.25% | [3] 29.1% | [4] -17% | [5] 24.1% | [6] -6.8%

Nc1cn(Cc2ccccc2)c2nc(/C=C3/C=CC=CC3=O)c(O)n12
inactive: [1] 2.25% | [2] 1.75% | [3] -6.9% | [4] -5.45% | [5] 0.9% | [6] 8.85%
